# Test results as given in ChEMBL document CHEMBL1961873, “Compounds: GSK PKIS; Assays: Nanosyn kinase panel” (2012).
# Experiments:
# [1] = target: Sphingosine kinase 1 (Homo sapiens) (UniProt Q9NYA1); settings: at 1 µM;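 also: mean SPHK1 inhibition value reported from the GSK PKIS kinase panel screen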
# [2] = target: T1, Sphingosine kinase 2 (Homo sapiens) (UniProt Q9NRA0); settings: at 0.1 µM
# T1 sequence (whole entry): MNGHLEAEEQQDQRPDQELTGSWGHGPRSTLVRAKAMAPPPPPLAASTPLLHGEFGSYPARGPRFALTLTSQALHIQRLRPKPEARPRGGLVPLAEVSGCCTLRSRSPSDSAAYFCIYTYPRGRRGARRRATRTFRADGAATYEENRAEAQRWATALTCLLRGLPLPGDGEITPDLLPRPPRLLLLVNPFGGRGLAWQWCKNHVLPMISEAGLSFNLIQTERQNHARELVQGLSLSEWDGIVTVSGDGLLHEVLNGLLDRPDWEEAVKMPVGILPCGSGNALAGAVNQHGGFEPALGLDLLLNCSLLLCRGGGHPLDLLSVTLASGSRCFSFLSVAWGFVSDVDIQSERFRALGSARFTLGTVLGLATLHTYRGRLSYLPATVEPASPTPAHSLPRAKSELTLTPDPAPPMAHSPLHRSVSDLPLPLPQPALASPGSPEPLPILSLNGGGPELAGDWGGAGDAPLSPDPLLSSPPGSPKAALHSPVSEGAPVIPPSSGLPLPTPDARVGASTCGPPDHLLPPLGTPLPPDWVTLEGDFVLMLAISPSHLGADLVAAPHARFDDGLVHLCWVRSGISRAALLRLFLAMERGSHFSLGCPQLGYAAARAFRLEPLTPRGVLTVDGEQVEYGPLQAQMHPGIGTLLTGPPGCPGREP
# [3] = target: T1, Sphingosine kinase 2 (Homo sapiens); settings: at 1 µM
# [4] = target: Casein kinase II subunit alpha (Homo sapiens) (UniProt P68400); settings: at 0.1 µM
# [5] = target: Casein kinase II subunit alpha (Homo sapiens) (UniProt P68400); settings: at 1 µM
# [6] = target: T2, Inhibitor of nuclear factor kappa-B kinase subunit alpha (Homo sapiens) (UniProt O15111); settings: at 0.1 µM
# T2 sequence (whole entry): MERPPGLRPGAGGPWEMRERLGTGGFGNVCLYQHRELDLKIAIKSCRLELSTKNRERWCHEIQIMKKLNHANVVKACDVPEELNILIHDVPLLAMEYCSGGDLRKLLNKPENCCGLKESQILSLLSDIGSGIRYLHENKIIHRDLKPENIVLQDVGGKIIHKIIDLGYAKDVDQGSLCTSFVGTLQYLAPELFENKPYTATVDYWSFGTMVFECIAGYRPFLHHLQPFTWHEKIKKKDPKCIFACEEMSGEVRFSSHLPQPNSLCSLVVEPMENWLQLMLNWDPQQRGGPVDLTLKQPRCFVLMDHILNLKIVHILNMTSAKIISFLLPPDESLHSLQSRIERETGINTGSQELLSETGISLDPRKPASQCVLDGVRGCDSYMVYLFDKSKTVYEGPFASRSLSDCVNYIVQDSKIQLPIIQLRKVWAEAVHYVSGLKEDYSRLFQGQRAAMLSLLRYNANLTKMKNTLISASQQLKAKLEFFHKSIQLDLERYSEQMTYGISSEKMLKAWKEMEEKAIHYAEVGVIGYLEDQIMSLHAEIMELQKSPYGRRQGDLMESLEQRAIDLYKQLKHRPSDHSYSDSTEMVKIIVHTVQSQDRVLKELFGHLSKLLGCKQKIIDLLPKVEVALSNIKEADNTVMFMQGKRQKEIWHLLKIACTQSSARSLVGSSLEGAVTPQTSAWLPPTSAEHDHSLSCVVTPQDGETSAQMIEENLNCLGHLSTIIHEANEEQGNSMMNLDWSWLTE
# [7] = target: T2, Inhibitor of nuclear factor kappa-B kinase subunit alpha (Homo sapiens); settings: at 1 µM
# [8] = target: T3, Inhibitor of nuclear factor kappa-B kinase subunit beta (Homo sapiens) (UniProt O14920); settings: at 0.1 µM
# T3 sequence (whole entry): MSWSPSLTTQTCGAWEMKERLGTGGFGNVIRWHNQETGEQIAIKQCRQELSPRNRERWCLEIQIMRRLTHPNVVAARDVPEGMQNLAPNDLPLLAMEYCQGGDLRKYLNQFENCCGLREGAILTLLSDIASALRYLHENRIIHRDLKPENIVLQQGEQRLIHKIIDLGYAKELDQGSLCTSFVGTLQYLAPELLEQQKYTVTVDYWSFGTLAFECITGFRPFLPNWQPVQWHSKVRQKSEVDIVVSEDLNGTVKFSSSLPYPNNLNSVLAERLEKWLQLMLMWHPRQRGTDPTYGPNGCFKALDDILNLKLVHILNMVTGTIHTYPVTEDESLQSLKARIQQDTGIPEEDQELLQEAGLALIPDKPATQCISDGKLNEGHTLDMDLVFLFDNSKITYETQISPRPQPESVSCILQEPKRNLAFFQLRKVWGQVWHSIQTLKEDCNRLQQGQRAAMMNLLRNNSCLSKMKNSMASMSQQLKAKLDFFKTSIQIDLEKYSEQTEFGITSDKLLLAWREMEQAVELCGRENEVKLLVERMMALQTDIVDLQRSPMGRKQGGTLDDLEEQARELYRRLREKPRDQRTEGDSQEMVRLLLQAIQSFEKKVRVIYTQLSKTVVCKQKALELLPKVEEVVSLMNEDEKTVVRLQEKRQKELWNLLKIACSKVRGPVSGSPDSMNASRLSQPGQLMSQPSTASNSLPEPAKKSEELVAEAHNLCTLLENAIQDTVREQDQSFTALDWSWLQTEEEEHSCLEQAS
# [9] = target: T3, Inhibitor of nuclear factor kappa-B kinase subunit beta (Homo sapiens); settings: at 1 µM
# [10] = target: T4, Inhibitor of nuclear factor kappa-B kinase subunit epsilon (Homo sapiens) (UniProt Q14164); settings: at 0.1 µM;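 also: mean inhibition of IKKε reported, from the GSK PKIS dataset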
# T4 sequence (whole entry): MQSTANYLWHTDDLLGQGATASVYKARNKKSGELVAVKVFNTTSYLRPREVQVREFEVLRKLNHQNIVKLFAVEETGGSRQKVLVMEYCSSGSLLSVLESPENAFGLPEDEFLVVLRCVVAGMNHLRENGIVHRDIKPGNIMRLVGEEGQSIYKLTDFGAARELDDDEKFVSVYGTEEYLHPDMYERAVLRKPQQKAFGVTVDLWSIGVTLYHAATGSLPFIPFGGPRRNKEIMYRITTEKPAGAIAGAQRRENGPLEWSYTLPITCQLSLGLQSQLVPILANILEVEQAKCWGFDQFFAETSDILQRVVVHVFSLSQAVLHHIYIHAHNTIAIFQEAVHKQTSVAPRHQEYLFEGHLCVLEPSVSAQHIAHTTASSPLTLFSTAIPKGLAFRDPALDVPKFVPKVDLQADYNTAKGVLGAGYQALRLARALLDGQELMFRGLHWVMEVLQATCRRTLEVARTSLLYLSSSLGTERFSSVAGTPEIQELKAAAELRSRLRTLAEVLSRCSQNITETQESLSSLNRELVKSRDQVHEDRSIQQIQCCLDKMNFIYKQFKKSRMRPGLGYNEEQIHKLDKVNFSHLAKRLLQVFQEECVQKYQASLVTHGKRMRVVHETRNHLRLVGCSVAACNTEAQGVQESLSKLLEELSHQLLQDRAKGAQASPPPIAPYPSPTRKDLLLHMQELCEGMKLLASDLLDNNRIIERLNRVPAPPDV
# Sphingosine kinase 1 (Homo sapiens), sequence (Q9NYA1 whole entry): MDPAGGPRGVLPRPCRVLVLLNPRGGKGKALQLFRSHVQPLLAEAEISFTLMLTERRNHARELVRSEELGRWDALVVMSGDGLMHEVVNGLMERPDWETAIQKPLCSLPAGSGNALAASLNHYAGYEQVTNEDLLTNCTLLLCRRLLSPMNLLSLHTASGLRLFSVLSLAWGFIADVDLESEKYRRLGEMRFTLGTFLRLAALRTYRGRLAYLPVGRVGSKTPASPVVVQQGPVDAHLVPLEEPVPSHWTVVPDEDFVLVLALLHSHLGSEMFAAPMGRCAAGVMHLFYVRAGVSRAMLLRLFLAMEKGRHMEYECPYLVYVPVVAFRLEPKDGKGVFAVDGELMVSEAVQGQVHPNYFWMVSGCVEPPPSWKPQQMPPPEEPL
# Casein kinase II subunit alpha (Homo sapiens), sequence (P68400 whole entry, looked up): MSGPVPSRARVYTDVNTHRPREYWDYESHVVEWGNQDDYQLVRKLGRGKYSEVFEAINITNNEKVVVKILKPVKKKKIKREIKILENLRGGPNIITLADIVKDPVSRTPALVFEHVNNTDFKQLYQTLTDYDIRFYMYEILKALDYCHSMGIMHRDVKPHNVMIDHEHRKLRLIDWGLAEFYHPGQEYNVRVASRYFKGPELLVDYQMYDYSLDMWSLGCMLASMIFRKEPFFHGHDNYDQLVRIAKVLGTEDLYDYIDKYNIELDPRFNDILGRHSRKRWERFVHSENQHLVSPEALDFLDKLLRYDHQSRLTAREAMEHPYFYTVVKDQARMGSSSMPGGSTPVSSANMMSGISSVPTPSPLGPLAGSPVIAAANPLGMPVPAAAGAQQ
Compound,inhibition [1] [%],inhibition [2] [%],inhibition [3] [%],inhibition [4] [%],inhibition [5] [%],inhibition [6] [%],inhibition [7] [%],inhibition [8] [%],inhibition [9] [%],inhibition [10] [%]
NCc1ccc(-c2nc(-c3ccc(Cl)c(O)c3)c(-c3ccncc3)[nH]2)cc1,-0.71,-0.06,0,0.86,1.53,3.45,-3.91,1.08,0.02,1.2
Nc1ncnc2occ(-c3ccc(NC(=O)Nc4cccc(C(F)(F)F)c4)cc3)c12,-6.26,0.27,1.95,7.18,4.76,6.44,11.1,6.2,7.53,8.03
CC1=C(C(=O)Nc2ccc3[nH]ncc3c2)C(c2ccc(Cl)c(Cl)c2)CC(=O)N1 (stereo not given),-3.67,-0.3,-1.45,2.1,3.35,5.09,2.52,3.16,0.15,0.83
CC1=C(C(=O)Nc2ccc3[nH]ncc3c2)C(c2ccc(F)cc2)NC(=O)N1 (stereo not given),-2.09,-0.06,-0.16,1.87,0.86,0.45,7.79,1.68,1.73,1.7
Cc1nnc(-c2ccc(C)c(-c3ccc(C(=O)Nc4cccc(C#N)c4)cc3)c2)o1,0,0,1.55,1.51,6.5,7.7,4,3.09,8.71,3.28
COc1cccc(-n2ncc3c(N/N=C/c4cccc(F)c4)ncnc32)c1,-2.05,3.58,-0.22,1.77,11.4,-0.08,6.98,2.27,0.31,3.6
Cc1cccc(-c2n[nH]cc2-c2ccc3ncccc3n2)n1,-1.51,0.61,0.2,1.46,4.82,2.07,5.93,0.87,0.63,0.62
COc1ccc(COc2ccc(Cc3cnc(N)nc3N)cc2OC)cc1,-2.38,0.09,-0.88,-2.39,-8.59,2.25,-7.71,-1.1,-1.34,-1.79
O=C(Nc1n[nH]c2nc(-c3ccco3)c(Br)cc12)C1CC1,-1.04,0.57,0.07,-0.1,-1.87,-4.07,-2.15,1.61,2.38,3.19
COc1ccc2cc(-c3c(-c4ccncc4)nc(-c4ccc([S+](C)[O-])cc4)n3C)ccc2c1 (stereo not given),-3.23,-1.61,-1.21,0.27,-4.21,3.64,0.12,3.95,3.93,4.41
CCn1c(-c2nonc2N)nc2cncc(C(=O)N3CCNCC3)c21,-1.31,2.81,0.77,4.04,2.82,1.05,5.47,6.46,8.59,12.2
CS(=O)(=O)Nc1ccc(N/C=C2\C(=O)Nc3ccccc32)cc1,0.22,-1.15,0.65,2.93,0.34,-1.19,13.7,-4.89,-1.38,-4.27
CNC(=O)c1cncc(/C=C/c2c(Cl)cccc2Cl)c1,-1.49,0.89,-2.09,16.9,14.9,1.91,0.72,7.67,11.4,5.94
Fc1cccc(COc2ccc(Nc3ncnc4cc(-c5ccc[nH]5)sc34)cc2Cl)c1,4.94,0.87,-0.25,1.61,2.66,2.16,1.99,2.5,1.35,2.66
c1cnn2ncc(-c3ccnc(Nc4ccc5c(c4)OCCO5)n3)c2c1,-1.74,2.07,0.2,13.2,47.5,14.7,60.5,8.92,30,6.75
Cc1ccc(C(=O)NC2CCCCC2)cc1-c1ccc(C(=O)NCC2CC2)cc1,-0.86,-0.91,-1.61,0.66,-5.06,-3.35,-8.02,3.29,-2.31,1.75
Cn1cc(C=C2C(=O)Nc3cccnc32)c2ccccc21,8.29,-4.3,-0.04,1.08,6.39,5.69,-0.33,2.27,1.05,3.13
Nc1ncnc2occ(-c3ccc(NC(=O)Nc4cc(C(F)(F)F)cc(C(F)(F)F)c4)cc3)c12,-0.76,1.12,-0.25,0.36,-5.3,-5.23,-3.15,-0.04,1.07,-2.4
CCn1c(-c2nonc2N)nc2cncc(C(=O)N3CC[C@H](N)C3)c21,-5.44,0.23,-0.8,3.78,3.7,14,18.8,7.24,5.79,13.8
